Luciferase inh: blocks purified firefly luciferase enzyme activity; purified P. pyralis luciferase, luminescence, biochemical; Potency, µM (doses to about 115 µM), hits mostly inhibitors; 2.5% of 76,000 active; AID 1347043; further: nearly all actives have a fitted effect of over 65% in size
Target sequence (P08659 whole entry, looked up): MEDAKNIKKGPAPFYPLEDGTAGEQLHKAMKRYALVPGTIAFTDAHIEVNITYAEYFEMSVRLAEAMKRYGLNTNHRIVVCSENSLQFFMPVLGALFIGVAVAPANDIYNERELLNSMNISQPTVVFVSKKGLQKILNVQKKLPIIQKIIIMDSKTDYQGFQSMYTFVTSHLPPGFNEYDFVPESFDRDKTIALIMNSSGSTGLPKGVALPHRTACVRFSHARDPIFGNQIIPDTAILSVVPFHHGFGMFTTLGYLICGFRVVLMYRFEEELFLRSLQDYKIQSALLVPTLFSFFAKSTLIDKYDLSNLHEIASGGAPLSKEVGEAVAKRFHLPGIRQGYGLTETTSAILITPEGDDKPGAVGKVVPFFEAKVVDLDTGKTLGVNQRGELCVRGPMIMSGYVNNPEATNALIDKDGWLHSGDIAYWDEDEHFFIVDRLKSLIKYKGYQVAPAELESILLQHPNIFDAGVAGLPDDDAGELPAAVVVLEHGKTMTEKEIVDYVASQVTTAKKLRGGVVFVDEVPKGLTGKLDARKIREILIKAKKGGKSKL
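Cell-free enzyme assay, 10nM P. pyralis luciferase, luciferin and ATP each at 10uM. Inhibition profiled over a 6-point titration, read as luminescence.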
HEK293 tox: kills HEK 293 cells; Potency, µM (top dose mostly 115 µM), hits mostly inhibitors; 6.6% of 94,000 active; HEK 293 viability, ATP luminescence (CellTiter-Glo), 48-72 h; AID 1345083; further: nearly all actives have a fitted effect of over 60% in size
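Viability of HEK 293 cells, plated at 250 cells/well, was judged by cellular ATP after compound treatment for 48 or 72 hr. Luminescence was imaged 10 min after CellTiter-Glo addition at room temperature.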
3T3 cytotox: NIH 3T3 cell cytotoxicity; Potency, µM (doses to about 96.7 µM), hits mostly inhibitors; 4.3% of 94,000 active; AID 1345082; NIH 3T3 viability, CellTiter-Glo ATP luminescence, 48-72 h; further: nearly all actives have a fitted effect of over 55% in size
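Viability of NIH 3T3 cells after 48 or 72 hr compound treatment at 37 °C was assessed by CellTiter-Glo, with luminescence imaged following a 10 min room-temperature step.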
GPT2 inhibitor: inhibitors of human GPT2 alanine aminotransferase; AID 1671188; Q8TD30; Recombinant GPT2, coupled pyruvate oxidase/HRP Amplex Red fluorescence; Potency, µM (titrated, usually from 57.7 µM), usual class: inhibitors; 0.25% of 100,000 active; further: nearly all actives have a fitted effect of over 60% in size
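Recombinant GPT2 (10ng/uL) with 250uM a-KG and 2mM L-alanine, 30 min at room temperature, in HEPES pH 7.5 buffer. Pyruvate detected by pyruvate oxidase/HRP/Amplex Red fluorescence after 30 min in the dark; AOA (50uM) as positive control.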
NPR1 antag: human Npr1 receptor antagonism. P16066. 1.6% of 76,000 active. Potency, µM (highest dose often 46.3 µM), actives largely listed as inhibitors. HEK293 hNpr1 GloSensor cGMP, ANP-stimulated luminescence; calls by dose curve; further: nearly all actives have a fitted effect of over 60% in size
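HEK293 cells stably expressing human Npr1 and cGMP GloSensor pGS-40F, loaded 2 h with 2% GloSensor reagent, given compound 30 min at room temperature. Luminescence read before and 20 min after 0.1 nM hNppA.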
Hits are given with their value; [ ] = another dose, or the depositor's remark. Shown are actives, neighbours in structure and some others; about 10% of the full set was active somewhere. Unless noted, the call rests on the fitted dose curve; in most records, active means well fitted curve in the direction sought with a large enough effect; inconclusive means small, poorly fitted or top-dose-only effect, or another doubt; inactive means no such curve, though single readings can be large; an effect the other way counts as inactive or inconclusive.

Screening CN(Cc1ccc(Oc2ncccn2)cc1)CC1CCN(CCc2ccc(F)cc2)CC1 returned Luciferase inh inactive, HEK293 tox inconclusive, 3T3 cytotox 50µM, GPT2 inhibitor inactive and NPR1 antag inactive.
`Cc1cnc(CCNC(=O)C2(c3ccccc3)CC2)n1C1CCCCCC1` gave Luciferase inh inactive, HEK293 tox 40µM, 3T3 cytotox inconclusive, GPT2 inhibitor inactive and NPR1 antag inactive.
Screening Cc1cccc(OCC(=O)N2CCc3nn(Cc4ccccc4)c(=O)n3CC2)c1 returned Luciferase inh inactive, HEK293 tox inconclusive, 3T3 cytotox inconclusive, GPT2 inhibitor inactive and NPR1 antag inactive.
O=C(NCc1ccc2c(c1)OCO2)c1ccc(-c2ccc(N3CCSCC3)nc2)cc1 was read as Luciferase inh inconclusive, HEK293 tox inconclusive, 3T3 cytotox inconclusive, GPT2 inhibitor inactive and NPR1 antag inactive.
`O=C(Cc1ccc(F)cc1)N1CCN(c2nccc(Nc3ccccc3F)n2)CC1` gave HEK293 tox 18µM, 3T3 cytotox 18µM and GPT2 inhibitor inactive.
For COc1ccccc1OC1CN(C(=O)C(c2cccc(F)c2)N(C)C)C1 (centres undefined) the results were Luciferase inh inactive, HEK293 tox inactive, 3T3 cytotox inactive, GPT2 inhibitor inactive[11.5 µM] and NPR1 antag inactive.
`Fc1cc(Nc2ncc(-c3ccccc3)c3c2OCC3)cc(N2CCOCC2)c1` gave Luciferase inh inactive, HEK293 tox inconclusive, 3T3 cytotox inconclusive, GPT2 inhibitor inactive and NPR1 antag inactive.
`COc1ccc(-c2cccc(CN3CCCC(C)(NC(C)=O)C3)c2)cc1OC` (centres undefined) gave Luciferase inh inactive, HEK293 tox inconclusive, 3T3 cytotox inconclusive, GPT2 inhibitor inactive and NPR1 antag inactive.
Cc1ccc(-c2noc([C@@H]3C[C@@H](O)CN3Cc3ccc(C(=O)O)cc3)n2)cc1F was read as Luciferase inh 50.1µM, HEK293 tox inactive, 3T3 cytotox inactive, GPT2 inhibitor inactive and NPR1 antag inactive.
`O=C(c1ccc[nH]1)N1CCC2(CC1)N=C(c1ccc(Cl)cc1)NO2` gave Luciferase inh inactive, HEK293 tox inconclusive, 3T3 cytotox inconclusive, GPT2 inhibitor inactive and NPR1 antag inconclusive.
`CCn1cc(CN(C)C(=O)c2cc(-c3ccc(OC)cc3)cn2CC)c(C)n1` gave Luciferase inh 40µM, HEK293 tox 35µM, 3T3 cytotox inconclusive, GPT2 inhibitor inconclusive and NPR1 antag inconclusive.
For O=C(NC1CC1)c1cc(-c2cccc(C(F)(F)F)c2)c2cccn2n1 the results were HEK293 tox 35µM, 3T3 cytotox inconclusive and GPT2 inhibitor inactive.
Screening O=C(Cc1c[nH]c2ncc(-c3ccccc3)cc12)Nc1ccc(C(F)(F)F)cc1 returned Luciferase inh inactive, HEK293 tox 63µM, 3T3 cytotox inconclusive, GPT2 inhibitor inactive and NPR1 antag inactive.
For CC1(CNc2ccccc2)COc2ccc(C(=O)NCCN3CCOCC3)cc2N1 (centres undefined) the results were Luciferase inh inactive, HEK293 tox inconclusive, 3T3 cytotox inactive, GPT2 inhibitor inactive and NPR1 antag inactive.
Screening N#Cc1cccc(CN2CCc3nc(C(=O)NCCOc4ccccc4)oc3CC2)c1 returned Luciferase inh inactive, HEK293 tox inconclusive, 3T3 cytotox inconclusive, GPT2 inhibitor inactive and NPR1 antag inconclusive.
Screening O=C(Nc1cc(F)c(F)c(F)c1)N1CCC(Oc2ncccc2C(=O)N2CCCCC2)C1 (centres undefined) returned Luciferase inh inactive, HEK293 tox inactive, 3T3 cytotox inconclusive, GPT2 inhibitor inactive and NPR1 antag inactive.
O=C(NCc1ccc(F)cc1)c1noc(-c2ccc3c(c2)OCO3)n1 was read as Luciferase inh inconclusive, HEK293 tox inactive, 3T3 cytotox inactive, GPT2 inhibitor inactive and NPR1 antag inactive.
`O=C(Cn1nc2n(c1=O)CCCCC2)Nc1cccc(Cl)c1` gave Luciferase inh inactive, HEK293 tox inactive, 3T3 cytotox inactive, GPT2 inhibitor inactive and NPR1 antag inactive.
CC1=C[C@@H](CNCc2ccncc2)[C@H](C(C)C)C[C@H]1Cc1nnc(-c2ccccc2F)o1 was read as Luciferase inh inactive, HEK293 tox 20µM, 3T3 cytotox inconclusive, GPT2 inhibitor inactive and NPR1 antag inconclusive.
